Hits are enriched below; roughly 1.5% of the tested compounds scored in any of these assays.
VHR inh abs = blocks human VHR1 dual specificity phosphatase. P51452. recombinant VHR phosphatase, pNPP absorbance. inhibition, % at 13.3 µM. 0.52% of 290,000 active. AID 1654; in the data active means inhibition above about 50%
CCHFV vOTU inh = blocks the CCHF virus ovarian tumor domain protease; CCHFV vOTU protease, Pep-AMC fluorescence; inhibition, % at 11.5 µM; 0.55% of 370,000 active; AID 651958; in the data active means inhibition above about 30%; further: 0% = vehicle wells with enzyme and 100% = no enzyme wells
PrPC surface inh = reduces human prion protein on the cell surface. cell surface PrPC, TR-FRET read-out. P04156. inhibition, % at 13.8 µM. 0.43% of 370,000 active. AID 720596; in the data active means inhibition above about 24%; further: 0% = median of the test wells and 100% = reference compound wells
PriA SSB inh = blocks PriA binding to SSB C-terminal tail; AID 1272365; 0.6% of 430,000 active; AlphaScreen SSBct-PriA binding, biotinylated peptide; inhibition, % at 33 µM; in the data active means inhibition mostly above about 37%, no sharp cut-off; inactive means mostly below about 20%;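 further: plate controls were negative control peptide for no effect and reference peptide for full effect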
Vc quorum ag = quorum light induction in luxS cqsA deficient V. cholerae; V. cholerae BH1578 lux reporter, luminescence, 6 h; activation, % at 18.7 µM; 0.16% of 350,000 active; AID 588436; in the data active means activation mostly above about 9.7%, no sharp cut-off
TcdB GH inh = blocks C. difficile toxin B glycohydrolase activity; 0.24% of 350,000 active; P18177; inhibition, % at 9.99 µM; TcdB glycohydrolase enzymatic assay, plate reader; AID 652162; in the data active means inhibition above about 10%
PrPC confirm = cell surface PrPC inhibition, TR-FRET confirmation; shares compounds with PrPC surface inh; inhibition, % at 13.8 µM; cell surface PrPC level; 65% of 1,500 active; in the data active means inhibition above about 25%
LD9 cytotox = kills or reduces viability of LD9 cells in PrPc counter-screen; LD9 cells cytotoxicity, luminescence viability; shares compounds with PrPC surface inh; 29% of 1,500 active; AID 743201; inhibition, % at 13.8 µM; in the data active means inhibition above about 9.5%
* = called active by the depositor; i = inactive; x = not tested or not shown.

SMILES	VHR inh abs	CCHFV vOTU inh	PrPC surface inh	PriA SSB inh	Vc quorum ag	TcdB GH inh	PrPC confirm	LD9 cytotox
COCC(=O)N1CC[C@H]2[C@@H]1c1cc(-c3ccccc3)ccc1N(C)[C@H]2CO	x	x	x	x	x	-2	x	x
O=C(NN=Cc1ccc[nH]1)c1ccccc1OCc1ccccc1Cl	x	x	x	7	x	x	x	x
CC(=O)Nc1ccc(-c2ccnc(-c3ccc(NC(C)=O)cc3)n2)cc1	11	16	58*	-4	-1	-3	56*	-5
C=C1C(=O)O[C@@H]2C[C@@H](C)[C@@H]3C=CC(=O)[C@@]3(C)[C@@H](O)[C@H]12	7	0	95*	-11	0	1	100*	58*
O=C(Cc1ccccc1F)Nc1nnc(-c2cccnc2)s1	x	-4	-2	x	x	x	x	x
CCSCCOC(=O)C1=C(C)N(C)C(=O)NC1c1cc(OC)ccc1OC (centres undefined)	8	17	43*	6	0	x	30*	-3
CN1CCN(C(=O)N2CCC(Oc3cncc(N(C)C)n3)C2)CC1 (centres undefined)	x	x	x	1	x	x	x	x
COc1ccc(CCS(=O)(=O)NCc2ccsc2)cc1	x	x	x	1	x	x	x	x
Cc1nn(Cc2ccc(Cl)c(Cl)c2)c(C)c1NC(=O)c1cc(CC(C)C)on1	11	9	49*	-13	0	1	51*	1
Cc1ccc(S(=O)(=O)N2CCC(C(=O)Nc3cc(C)nn3C(C)C)CC2)cc1	x	x	x	-5	x	x	x	x
CCc1cc[n+](C2=C([O-])c3ccccc3C(=O)C2=NS(=O)(=O)c2cccs2)cc1	x	x	x	13	x	x	x	x
CC(C)C(NS(=O)(=O)c1cccc2nsnc12)C(=O)NC1CCCCC1 (centres undefined)	-10	0	-22	-6	0	-1	x	x
CC(C)c1ccc([C@@H]2O[C@H](CCc3ccccc3)Cc3[nH][nH]c(=O)c32)cc1	x	4	7	x	x	0	x	x
CCOc1ccc2nc(N(CCCn3ccnc3)C(=O)COc3ccccc3)sc2c1	x	x	x	31	x	x	x	x
CC(=O)OC1C(=O)OCC23CCC4(C)OC4C2OC2CC(OC(=O)C=CC=CC(=O)OCCC1C)C3(C)C21CO1 (centres undefined)	x	5	92*	x	i	0	98*	63*
COc1cccc(CN2CC(C(=O)N3CCCCCCC3)CCC2=O)c1 (centres undefined)	-31	-10	3	-2	3	2	x	x
Cc1ccc(S(=O)(=O)/N=C2/NC(=O)/C(=C\c3cc(Br)cc(Br)c3O)S2)cc1	20	x	x	x	0	x	x	x
CC(C)(C)n1ncc2c(=O)n(NC(=O)c3c(F)cccc3Cl)cnc21	x	x	x	0	x	x	x	x
CCOC(=O)c1ccc(NC(=O)C2CCCN(S(=O)(=O)c3ccc(F)cc3)C2)cc1 (centres undefined)	18	17	30*	8	0	x	18	2
O=C(NC1CCCCN(Cc2cccc(C(F)(F)F)c2)C1=O)c1ccc(COc2ccccc2)cc1 (centres undefined)	x	2	26*	x	x	x	25*	5
CC(C(=O)NC1C(=O)N2C(C(=O)O)=C(CSc3nnnn3C)CSC12)n1cc(Br)cn1 (centres undefined)	-20	-3	1	-8	4	-1	x	x
CCNC(=O)Nc1cn(CC)c2ccccc12	x	x	x	-17	x	x	x	x
Cc1ccc(Sc2c(O)c3ccccc3n(C)c2=O)cc1	15	-8	45*	-10	-1	-2	59*	-11
CCOC(=O)c1c(NC(=O)c2cc(-c3cccc(O)c3)on2)sc(C(C)=O)c1C	19	4	-5	-8	0	0	x	x
CC(=NNC(=S)NCCc1ccccc1)c1ccc(C)cc1	x	x	x	2	x	x	x	x
SMILES	VHR inh abs	CCHFV vOTU inh	PrPC surface inh	PriA SSB inh	Vc quorum ag	TcdB GH inh	PrPC confirm	LD9 cytotox
CN(CC(=O)Nc1ccccc1C(F)(F)F)C(=O)c1cc(-c2cccs2)nn1-c1ccccc1	x	9	25*	1	i	1	49*	0
CSc1nc2c([nH]1)c(=S)n(C)c(=O)n2C	x	11	34*	-17	i	1	0	-1
N#Cc1c(N2CCSCC2)nsc1-c1ccccc1Cl	21	19	27*	-16	-1	-3	23	-7
Cc1csc(N/N=C/c2ccc(O)c([N+](=O)[O-])c2)n1	-2	9	-10	x	i	x	x	x
CCC(=O)N1CCc2cc(S(=O)(=O)N(C)c3ccc(OC)cc3OC)ccc21	x	-3	5	-1	1	0	x	x
CC1CCN(C(=O)c2cc(NC(=O)c3ccccc3)c(=O)n(C)c2)CC1	x	x	x	-1	x	x	x	x
COc1cc(C=NO)nc(-c2ccccn2)c1	x	0	37*	83*	-6	-82	33*	22*
COC1=C(Nc2ccc(OC)cc2)C(=O)C(OC)=C(Nc2ccc(OC)cc2)C1=O	x	-5	-4	-1	1	0	x	x
Cc1cc(OCC(C)C)ccc1/C(O)=C1/C(=O)C(=O)N(Cc2cccnc2)C1c1ccncc1 (centres undefined)	18	10	35*	x	x	x	54*	0
O[C@@H]1[C@@H](O)C=C2CCN3Cc4cc5c(cc4[C@H]1C23)OCO5 (some centres undefined)	x	-2	89*	-16	i	1	92*	28*
N#C/C(=C(/O)C(Cl)c1ccccc1)c1nc2ccccc2s1 (centres undefined)	3	25	43*	-10	x	x	38*	-2
Cc1ccc(C)c(S(=O)(=O)N=C(Nc2ccccc2)c2ccccc2)c1	x	x	x	-5	x	x	x	x
O=C(Nc1ccc(F)cc1)Nc1cc(OCC(F)(F)F)cc(OCC(F)(F)F)c1	21	-11	44*	-20	0	x	44*	27*
O=C(c1ccc(CSc2nc3ccncc3[nH]2)cc1)N1CCN(c2cccc(Cl)c2)CC1	-11	26	31*	20	-1	-8	40*	9.4*
O=C(CSc1ncnc2ccccc12)Nc1ccc2c(c1)OCCO2	9	18	40*	-15	0	3	50*	-6
CC(=O)N1CCCc2ccc(N)cc21	x	x	x	-1	x	x	x	x
COc1ccc2c(Cl)c(C(N)=O)sc2c1	6	11	79*	2	-1	x	99*	2
COC(=O)c1ccc(NC(=O)c2nc(S(=O)(=O)Cc3cccc(C)c3)ncc2Cl)cc1	-9	9	84*	-10	0	-6	46*	96*
CCOP(=S)(OCC)Oc1ccc2c(C)c(Cl)c(=O)oc2c1	x	4	68*	-8	0	2	37*	1
CCc1nc2ccccc2[nH]c1=O	21	2	37*	-16	0	-1	0	-6
N#Cc1ccc(Cl)cc1NC(=O)C(=O)NCCCN1CCOC(c2ccccc2)C1 (centres undefined)	x	x	x	-8	x	x	x	x
